Laboratory results from the supplement of paper PMC11417369.
± gives the standard deviation of the averaged measurements. Whole data set: some 25,000 sequences, median “ln(normalized median fluorescence intensity)” near 8.6, cut for the highest 2% near 10. Only a selection was taken, and the highest values are over-represented in it overall.

Test system: PfAP2-EXP AP2 domain (GST-tagged)
Test: gcPBM binding intensity (ln(normalized median fluorescence intensity)); higher = stronger DNA binding
Summary of the method: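 The binding buffer was 1× PBS containing 1% milk, 0.2 mg/ml BSA, 0.5% salmon testes DNA and 0.03% Triton X-100. In it, GST-tagged P. falciparum DNA-binding domains expressed in E. coli were applied for 1 h to an Agilent 4 × 180k array of primer-extended double-stranded 36-bp intergenic genomic probes plus negative controls. Binding intensity, read with Alexa488 anti-GST antibody and a 488 nm scan, is the highest Masliner-normalised natural-log median intensity across replicate spots of either probe orientation.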

| Sequence | gcPBM binding intensity (ln) |
| --- | --- |
| TTTTTAATTTTTTGTTGTACATATAATATATTATTA [XGTACX_site4903] | 8.6 ± 0.27 |
| AATGATTTTGATTAACGTACGTACAAATATATATAT [XGTACX_site6604] | 9.31 ± 0.057 |
| TAAAAAGGAAAACACACACACACATATATATATATA [CACACA_site3588] | 10.2 ± 0.16 |
| TACTTATTGTGATACTTATATTATTTTATGATTAAA [XGTACX_negctrl_site353] | 8.36 ± 0.39 |
| GTGAGTGAAATATGCAAACACACACCCGAAAAATGT [CACACA_site3197] | 8.7 ± 0.57 |
| TATTCCTAATTTAAAAGTACATATATATATATATAT [XGTACX_site3008] | 10.2 ± 0.54 |
| TATATATAGAAACACACACACATATATATATATATT [CACACA_site4115] | 8.7 ± 0.37 |
| TGTATGAAATATATTACACACATATAAAATCTATAT [CACACA_site6514] | 8.35 ± 0.57 |
| TATATATAAAACATATGTACATATATATATATATAT [XGTACX_site419] | 10.2 ± 0.24 |
| ATATCTTAAATTATTTGTACATATATATATATATAT [XGTACX_site8034] | 10.3 ± 0.27 |
| AACACACACATATATATATATATATATATATATATA [GTGCAC_negctrl_site573] | 10 ± 0.47 |
| AAGAAAAACTTATATATATATATATATATATATATA [TGCATGCA_negctrl_site466] | 10.3 ± 0.29 |
| TATTTAAAATATTAAATTTGTAAAGTTCGAGGGAAG [GTGCAC_negctrl_site337] | 8.52 ± 0.48 |
| TTTTTTTTTGGGGGTGCATGCAAGACATATATTTAA [TGCATGCA_site228] | 10.43 ± 0.028 |
| TATATTTGGTTTCATTCATTTTTATAGAAATCTCAA [CACACA_negctrl_site1412] | 8.48 ± 0.47 |
| TATACTCATAAATACACACACATATATATATATATA [CACACA_site5822] | 10.2 ± 0.28 |
| ATATAATAATTGTACACATGCACACACAAATATTAT [TGCATGCA_site204] | 8.9 ± 0.29 |
| GATGTGATGTATTTGGTATTTTTCGATGTTGGTAGG [CACACA_negctrl_site355] | 8.79 ± 0.73 |
| TAATTTAAAAATTCCTGTACTCAGTTTTTTCTATTT [XGTACX_site4961] | 8.48 ± 0.39 |
| ATTATTCGTTTTAAATGTACTCATATAAACGATAAA [XGTACX_site7866] | 8.52 ± 0.3 |
| TATATGACAAGATAAAGTACAAATTTGTATATATAT [XGTACX_site3027] | 8.97 ± 0.25 |
| AAATAACAAATTTTTAAAATGTATATATATATATAT [TGCATGCA_negctrl_site219] | 10.2 ± 0.74 |
| TAAATAATAATAAAATGTACATTATATATGTATATG [XGTACX_site8672] | 8.44 ± 0.36 |

| Sequence | gcPBM binding intensity (ln) |
| --- | --- |
| ATTATATTATTTTAAAGTACACACATATATTAATAT [XGTACX_site4769] | 8.63 ± 0.24 |
| AAAAAAAAAATTGAAAGTACACAAATGGGGTATTAT [XGTACX_site3960] | 8.75 ± 0.35 |
| TTACATACAATTGGTGTGCACATATATATATATATA | 10.3 ± 0.33 |
| AATAAATAGATATATACACACATATATGTGTACATA [CACACA_site7476] | 8.37 ± 0.29 |
| TTAACTCAAGAGTGTACACATATATATATATATATA [CACACA_site4334] | 10.2 ± 0.47 |
| ATTTATGTTATTGTATGTACACAATATAATGTTATT [XGTACX_site5657] | 8.56 ± 0.32 |
| TTGTGTACATATTAAGTGCATATATATATATATATA | 10.4 ± 0.33 |
| GGTATACACAAGTATACACACATATATATATATATA [CACACA_site9063] | 10.2 ± 0.22 |
| TTTCTTTCTTCACATATATATATATATATATTTATA [TGCATGCA_negctrl_site341] | 8.83 ± 0.3 |
| CATATTATATTCTGCTTACACACATATATATATATA [CACACA_site3059] | 10.1 ± 0.42 |
| TGTATGTATAATTGAGTGCACAGAAAAAAAAAAGAA | 9.6 ± 0.17 |
| ATATATATATATATATATATAATTTTTTTTGTTTTT [TGCATGCA_negctrl_site453] | 10.3 ± 0.3 |
| ACCTAATTTTTATATTGTACATAATATAATATATAT [XGTACX_site1715] | 8.66 ± 0.3 |
| TCAAAGCACAGATACACACACATATATATATATATA [CACACA_site287] | 10 ± 0.42 |
| ATATATGGGGCGCAGGAAAAGAGTTTTGGAAATAAA [CACACA_negctrl_site1265] | 9.08 ± 0.49 |
| AACTTACTTGGACATACACACATATATATATATATA [CACACA_site2978] | 10.2 ± 0.44 |
| ATATATGGAAAGAGTAGTACTATTATAGGGGTGTTA [XGTACX_site6785] | 8.95 ± 0.64 |
| TCTTTTTCTTCTTATGTGCACATCAATTATGCTTCT | 9.33 ± 0.35 |
| TAATGAAATATACAGAGTACATTCTGTATATAGGAT [XGTACX_site7691] | 8.46 ± 0.3 |
| TACATATATATATACACACATACATATATATACGCA [CACACA_site792] | 8.45 ± 0.34 |
| TATTTTCCATGAGGTAGTACACATTAAAAAATCGTT [XGTACX_site6887] | 8.44 ± 0.29 |
| GAATATTAAACAAACACACACACATATATATATATA [CACACA_site3382] | 10.1 ± 0.32 |
